# Data as given in the supplement of paper PMC8728848.
# The sample as a whole holds a higher share of the strongest signals than the screen did.
# B1: FimA-N2 (Actinomyces oris) (protein)
# chain: MHHHHHHSSGVDLGTENLYFQSNAWIYDVNVYPKNEAIDVDKTIQAQKLNGYGVGSLIKFPVESTAPTLDAKSFYKYFQLKDTLDERLSEVTATDVSLEGTPLQPTDYKVETKQQTVTVTFTAEGLKKIKAAPGKKVSAVFQGKVTKAGNGAITNRAQVISDTLYAEQPPTPETPPTDPENPPTSDEVISRWGDLSIKKVDTHQQGQTKA
# Legend:
# Assay in all cases: glycan array binding signal (z-score within array); higher = stronger binding
# Conditions in all cases: glycan notation: IUPAC condensed, linker removed
# Gal3S(b1-4)GlcNAc = biological target: Gal3S(b1-4)GlcNAc
# Outline: (§1)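 Arrays were curated from the Consortium for Functional Glycomics database, 3228 in total, and kept only where the protein sequence was available. Binding is expressed as a within-array Z-score. This score was averaged across arrays of the same protein sequence at different concentrations or buffers and across linkers, and negative values can be read as non-binding.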
# [1] = biological target: Gal3S(b1-4)[Fuc(a1-3)]Glc6S
# Outline: as §1
# Gal4S(b1-4)GlcNAc = biological target: Gal4S(b1-4)GlcNAc
# Outline: as §1
# Gal6S(b1-4)Glc6S = biological target: Gal6S(b1-4)Glc6S
# Outline: as §1
# GalNAc(b1-3)Gal = biological target: GalNAc(b1-3)Gal
# Outline: as §1
# [2] = biological target: GalNAc(b1-3)Gal(a1-4)Gal(b1-4)GlcNAc(b1-3)Gal(b1-4)Glc
# Outline: as §1
# GalNAc3S(b1-4)GlcNAc3S = biological target: GalNAc3S(b1-4)GlcNAc3S
# Outline: as §1
# GalNAc4S6S(b1-4)GlcNAc = biological target: GalNAc4S6S(b1-4)GlcNAc
# Outline: as §1
# Glc(a1-6)Glc(a1-6)Glc = biological target: Glc(a1-6)Glc(a1-6)Glc
# Outline: as §1
# GlcA(b1-3)GlcNAc = biological target: GlcA(b1-3)GlcNAc
# Outline: as §1
# [3] = biological target: GlcNAc(b1-2)[GlcNAc(b1-4)]Man(a1-3)[GlcNAc(b1-4)][GlcNAc(b1-2)[GlcNAc(b1-6)]Man(a1-6)]Man(b1-4)GlcNAc(b1-4)[Fuc(a1-6)]GlcNAc
# Outline: as §1
# [4] = biological target: GlcNAc(b1-3)Gal(b1-4)GlcNAc
# Outline: as §1
# [5] = biological target: GlcNAc(b1-3)Gal(b1-4)GlcNAc(b1-3)Gal(b1-4)GlcNAc(b1-2)Man(a1-3)[GlcNAc(b1-3)Gal(b1-4)GlcNAc(b1-3)Gal(b1-4)GlcNAc(b1-2)Man(a1-6)]Man(b1-4)GlcNAc(b1-4)[Fuc(a1-6)]GlcNAc
# Outline: as §1
# Man(a1-2)Man(a1-3)Man = biological target: Man(a1-2)Man(a1-3)Man
# Outline: as §1
# [6] = biological target: Neu5Ac(a2-3)Gal(b1-4)GlcNAc
# Outline: as §1
# [7] = biological target: Neu5Ac(a2-3)Gal(b1-4)GlcNAc(b1-2)[Neu5Ac(a2-3)Gal(b1-4)GlcNAc(b1-6)]Man(a1-6)[Neu5Ac(a2-3)Gal(b1-4)GlcNAc(b1-2)Man(a1-3)]Man(b1-4)GlcNAc(b1-4)GlcNAc
# Outline: as §1
# [8] = biological target: Neu5Ac(a2-3)Gal(b1-4)GlcNAc(b1-2)[Neu5Ac(a2-3)Gal(b1-4)GlcNAc(b1-6)]Man(a1-6)[Neu5Ac(a2-3)Gal(b1-4)GlcNAc(b1-2)Man(a1-3)][GlcNAc(b1-4)]Man(b1-4)GlcNAc(b1-4)GlcNAc
# Outline: as §1
# [9] = biological target: Neu5Ac(a2-3)Gal(b1-4)GlcNAc(b1-3)Gal(b1-4)GlcNAc(b1-2)Man(a1-3)[Neu5Ac(a2-3)Gal(b1-4)GlcNAc(b1-3)Gal(b1-4)GlcNAc(b1-2)Man(a1-6)]Man(b1-4)GlcNAc(b1-4)GlcNAc
# Outline: as §1
# [10] = biological target: Neu5Ac(a2-3)Gal(b1-4)GlcNAc(b1-6)GalNAc
# Outline: as §1
# [11] = biological target: Neu5Ac(a2-3)Gal(b1-4)[Fuc(a1-3)]GlcNAc(b1-6)[Gal(b1-3)]GalNAc
# Outline: as §1
# [12] = biological target: Neu5Ac(a2-3)[Neu5Ac(a2-6)]GalNAc
# Outline: as §1
# Neu5Ac(a2-6)Gal(b1-4)Glc = biological target: Neu5Ac(a2-6)Gal(b1-4)Glc
# Outline: as §1
# [13] = biological target: Neu5Ac(a2-6)Gal(b1-4)GlcNAc(b1-2)Man(a1-3)[GlcNAc(b1-4)][Neu5Ac(a2-6)Gal(b1-4)GlcNAc(b1-2)Man(a1-6)]Man(b1-4)GlcNAc(b1-4)GlcNAc
# Outline: as §1
# [14] = biological target: Neu5Ac(a2-6)Gal(b1-4)GlcNAc(b1-2)Man(a1-3)[Neu5Ac(a2-6)Gal(b1-4)GlcNAc(b1-2)Man(a1-6)]Man(b1-4)GlcNAc(b1-4)GlcNAc
# Outline: as §1
# [15] = biological target: Neu5Ac(a2-6)Gal(b1-4)GlcNAc(b1-2)Man(a1-6)Man(b1-4)GlcNAc(b1-4)GlcNAc
# Outline: as §1
# [16] = biological target: Neu5Ac(a2-6)Gal(b1-4)GlcNAc(b1-2)Man(a1-6)[Gal(b1-4)GlcNAc(b1-2)Man(a1-3)]Man(b1-4)GlcNAc(b1-4)GlcNAc
# Outline: as §1
# [17] = biological target: Neu5Ac(a2-6)Gal(b1-4)GlcNAc(b1-2)Man(a1-6)[GlcNAc(b1-2)Man(a1-3)]Man(b1-4)GlcNAc(b1-4)GlcNAc
# Outline: as §1
# [18] = biological target: Neu5Ac(a2-6)Gal(b1-4)GlcNAc(b1-3)Gal(b1-4)GlcNAc(b1-6)[Gal(b1-3)]GalNAc
# Outline: as §1
# [19] = biological target: Neu5Ac(a2-6)GlcNAc(b1-4)GlcNAc(b1-4)GlcNAc
# Outline: as §1
# [20] = biological target: Neu5Ac(a2-8)Neu5Ac(a2-3)Gal(b1-4)GlcNAc
# Outline: as §1
# [21] = biological target: Neu5Ac(a2-8)Neu5Ac(a2-3)[GalNAc(b1-4)]Gal(b1-4)Glc
# Outline: as §1
# [22] = biological target: Neu5Gc(a2-3)Gal(b1-4)GlcNAc(b1-3)Gal(b1-4)GlcNAc(b1-2)Man(a1-3)[Neu5Gc(a2-3)Gal(b1-4)GlcNAc(b1-3)Gal(b1-4)GlcNAc(b1-2)Man(a1-6)]Man(b1-4)GlcNAc(b1-4)GlcNAc
# Outline: as §1
binder,measurement,setting,value
B1,glycan array binding signal (z-score),Gal3S(b1-4)GlcNAc,2.69
same,glycan array binding signal (z-score),[1],3.08
same,glycan array binding signal (z-score),Gal4S(b1-4)GlcNAc,3.9
same,glycan array binding signal (z-score),Gal6S(b1-4)Glc6S,-0.257
same,glycan array binding signal (z-score),GalNAc(b1-3)Gal,2.41
same,glycan array binding signal (z-score),[2],1.53
same,glycan array binding signal (z-score),GalNAc3S(b1-4)GlcNAc3S,0.248
same,glycan array binding signal (z-score),GalNAc4S6S(b1-4)GlcNAc,-0.331
same,glycan array binding signal (z-score),Glc(a1-6)Glc(a1-6)Glc,-0.88
same,glycan array binding signal (z-score),GlcA(b1-3)GlcNAc,0.654
same,glycan array binding signal (z-score),[3],-0.355
same,glycan array binding signal (z-score),[4],0.299
same,glycan array binding signal (z-score),[5],-0.07
same,glycan array binding signal (z-score),Man(a1-2)Man(a1-3)Man,0.075
same,glycan array binding signal (z-score),[6],-0.301
same,glycan array binding signal (z-score),[7],-0.853
same,glycan array binding signal (z-score),[8],-0.874
same,glycan array binding signal (z-score),[9],-0.355
same,glycan array binding signal (z-score),[10],1.38
same,glycan array binding signal (z-score),[11],1.73
same,glycan array binding signal (z-score),[12],-1.07
same,glycan array binding signal (z-score),Neu5Ac(a2-6)Gal(b1-4)Glc,0.148
same,glycan array binding signal (z-score),[13],-1.7
same,glycan array binding signal (z-score),[14],0.297
same,glycan array binding signal (z-score),[15],-0.759
same,glycan array binding signal (z-score),[16],-1.01
same,glycan array binding signal (z-score),[17],0.589
same,glycan array binding signal (z-score),[18],-0.597
same,glycan array binding signal (z-score),[19],0.675
same,glycan array binding signal (z-score),[20],-0.815
same,glycan array binding signal (z-score),[21],-1.37
same,glycan array binding signal (z-score),[22],-0.144
